# Assay results as given in PubChem BioAssay AID1159580 (chemical genetic matrix, 2015).
# About 2,000 (36%) of roughly 5,500 compounds were called active. Roughly 18% stayed inconclusive and do not appear here. The list shows a part of the results. A number with no mark means an inactive call. Cut-off read from the data, not from the text of the source: active = normalized growth mostly below about 0.91 (no sharp cut-off); inconclusive = no clear call, values can overlap the other calls; inactive = mostly above about 0.92.
# Test: chemical genetic growth profiling, strain panel (AID 1159580);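 note: tested at 20 µM; growth read once vehicle control cultures reached saturation at 30 °C; 1 = growth at the plate median or of vehicle wells; lower values mean less growth of the strain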
# Conditions: S. cerevisiae deletion strains, growth OD
compound,measurement,setting,value
Cc1cc(Br)c(NC(=O)C(Cl)(Cl)Cl)c(Br)c1,normalized growth,"locus YAL013W, strain DEP1, hits give low values",0.917 (active)
same,normalized growth,"locus YBR229C, strain ROT2, hits give low values",0.911 (active)
same,normalized growth,"locus YDL101C, strain DUN1, hits give low values",0.936
same,normalized growth,"locus YDR150W, strain NUM1, hits give low values",0.909
same,normalized growth,"locus YEL061C, strain CIN8, hits give low values",0.93
same,normalized growth,"locus YGR078C, strain PAC10, hits give low values",0.905 (active)
same,normalized growth,"locus YHR030C, strain SLT2, hits give low values",0.592 (active)
same,normalized growth,"locus YHR087W, strain rtc3, hits give low values",0.899 (active)
same,normalized growth,"locus YJR043C, strain POL32, hits give low values",0.927
same,normalized growth,"locus YJR075W, strain HOC1, hits give low values",0.923
same,normalized growth,"locus YKL190W, strain CNB1, hits give low values",0.958
same,normalized growth,"locus YLR039C, strain RIC1, hits give low values",0.538 (active)
same,normalized growth,"locus YLR058C, strain SHM2 (second series), hits give low values",0.907 (active)
same,normalized growth,"locus YLR085C, strain ARP6, hits give low values",0.73 (active)
same,normalized growth,"locus YLR262C, strain YPT6, hits give low values",0.579 (active)
same,normalized growth,"locus YML094W, strain GIM5, hits give low values",0.944
same,normalized growth,"locus YMR219W, strain ESC1, hits give low values",0.933 (active)
same,normalized growth,"locus YMR263W, strain SAP30, hits give low values",0.96
same,normalized growth,"locus YMR307W, strain GAS1, hits give low values",0.648 (active)
same,normalized growth,"locus YNL153C, strain GIM3, hits give low values",0.947
same,normalized growth,"locus YNL298W, strain CLA4 (second series), hits give low values",0.875
same,normalized growth,"locus YNL322C, strain KRE1, hits give low values",0.94 (active)
same,normalized growth,"locus YNR030W, strain Alg12, hits give low values",0.938
same,normalized growth,"locus YOL006C, strain TOP1, hits give low values",0.615 (active)
same,normalized growth,"locus YPL055C, strain LGE1, hits give low values",0.919
same,normalized growth,"locus YPL241C, strain CIN2, hits give low values",0.939
same,normalized growth,"locus YPR135W, strain CTF4, hits give low values",0.736
